Results on 40 compounds are retold here after PubChem BioAssay (NCI).

Several values for one entry are separate records, joined by “and”; a condition that tells them apart may be missing. Equal entries are not always repeated. About 83,000 compounds went through this panel and 20% of them were active in at least one assay; those are over-represented in the sample as a whole.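 Growth was measured after 48 h exposure to one concentration of compound in 96-well plates. Values under 10 count as active.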 Unmarked numbers belong to inactive results. Activity calls are given as the source filed them.

The experiment concerns MDA-MB-468 breast. Nature of the experiment: NCI-60 one-dose screen, 48 h (100 = growth as untreated, 0 = no growth, -100 = all killed). As to conditions: 10 µM unless noted.
As to `CCN(CC)CCN1C(=O)c2cccc3c(/C=C/CN4C(=O)c5cccc6cccc(c56)C4=O)ccc(c23)C1=O`, the growth is 99.2%.

Regarding `CCSCC1CC(O)(c2ccccc2)CC(c2ccc(F)cc2)O1` (stereo not given), the growth was 8.89% (active).

Turning to `C/C=C(\C)C(C(=O)NC1CCCCC1)N(C(=O)C1CCc2cc(F)ccc2O1)c1ccc([N+](=O)[O-])cc1` (stereo not given), the growth was 85.6%.

Turning to `Cc1nc2sc(C(=O)Nc3ccccc3Cl)c(N)c2cc1C(C)O` (stereo not given), the growth is 70.1%.

For `Nc1ccc2c(c1)Cc1cc(N)c(Cl)cc1-2`, the growth was 80.4%.

Take `CCOC(=O)CSCCC#N`: the growth is 109%.

Consider `CC(=O)Nc1ccc(S(=O)(=O)N/N=C\c2ccc(Cl)c(Cl)c2)cc1`, for which the growth is 100%.

For the compound `O=C(Cn1cc(CN2C(=O)c3ccc([N+](=O)[O-])cc3C2=O)nn1)Nc1ccccc1Br`, the growth was 111%.

Take `COc1ccc(NC(=O)COCCOCCNC[C@@H]2C(=O)O[C@H]3[C@H]2CC/C(COC(=O)OC/C2=C/CC[C@@]4(C)O[C@H]4[C@H]4OC(=O)[C@@H](CN(C)C)[C@@H]4CC2)=C\CC[C@@]2(C)O[C@@H]32)c(O)c1C(N)=O`: the growth was -19.5% (active).

For the compound `COc1cc2ncnc(Nc3ccc(S(=O)(=O)Nc4cc(C)on4)cc3)c2cc1OCCCN1CCN(c2ccc([N+](=O)[O-])cc2)CC1`, the growth is 115%.

As for `CC(=O)c1ccc(NCC(=O)Nc2ccccn2)cc1`, the growth was 106%.

Turning to `N=C(N)N1CCc2ccccc2C1`, the growth is 41% and 107%.

Regarding `C=CCC(CCC(CC=C)C(=O)OCC)C(=O)OCC` (stereo not given), the growth is 108%.

Turning to `COc1ccc(/C=C/c2c(C(C)=O)c(C)nc3ccccc23)cc1`, the growth is 39.6%.

For the compound `Nc1nc2cc(O)ccc2n2cc3c(F)cccc3c12`, the growth is 18.6%.

In the case of `CCNC(=O)CCCCC(=O)c1c(C)[nH]c(/C=C2\N=C(c3ccc[nH]3)C=C2OC)c1C`, the growth was -22.7% (active).

For `Nc1nc(=O)c2ccccc2s1`, the growth is 109%.

Turning to `CCOC(=O)c1ccc(N2NC(=O)/C(=C/c3ccc([N+](=O)[O-])o3)C2=O)cc1`, the growth is 106%.

For the compound `O=C(O)c1ccnc(Br)c1`, the growth was 91.1%.

Consider `N#CC1C=Cc2c(ccc3ccccc23)N1C(=O)c1ccccc1` (stereo not given), for which the growth was -10.5% (active).

Consider `COc1ccc(/C=C/c2c(C(=O)/C=C/c3ccc(F)cc3)c(C)nc3ccccc23)cc1`, for which the growth is 51.5%.

Regarding `COc1ccc2c(c1)c(-c1nc(-c3cn(C)c4ncccc34)cs1)cn2CCN`, the growth is 16.1%.

On to `COc1ccc(/C=C2\CCCC3=C2N=C2SC(C)=CN2C3c2ccc(OC)cc2)cc1` (stereo not given), for which the growth is 85.1%.

Take `N#Cc1cc(-c2nc3ccccc3s2)c(=O)n(NS(=O)(=O)c2ccccc2)c1N`: the growth is 118%.

As to `O=C1c2cccnc2-c2nccc3c2c1nc1cc(Br)ccc13`, the growth was -54.6% (active).

As for `CCCCCCCC/C=C/CCCCCCCC1=NC(C)(C)CN1CCO`, the growth is -64.5% (active).

Regarding `CN(Cc1ccccc1)c1nc(Cl)c(C2CC(c3ccc(Cl)cc3)=Cc3[nH][nH]c(=O)c32)s1` (stereo not given), the growth was 106%.

For `COc1cccc(N2CCN(c3ncnc4cc[nH]c34)CC2)c1`, the growth is 18.8%.

On to `Cc1ccc(N)cc1S(=O)(=O)O`, for which the growth was 127% and 110%.

As to `Cc1ccc2c(n1)C(=O)C(Cl)=C(Nc1ccc(N3CCN(C)CC3)cc1)C2=O`, the growth is -84.6% (active).

For `Cc1c(O)c(=O)n(-c2ccccc2)n1C`, the growth was 105%.

As to `CCCCCCNC(=O)Oc1ccc(/C(=C(\C)c2ccc(Cl)cc2)c2ccc(OCCN(CC)CC)cc2)cc1`, the growth was 52.4%.

Consider `CC1CCN(S(=O)(=O)c2ccc(S(=O)(=O)N3CCCC(c4nc5c(nnn5Cc5cccc(Cl)c5)c(=O)[nH]4)C3)cc2)CC1` (stereo not given), for which the growth is 27.7%.

For the compound `CCn1cc(C(=O)O)c(=O)c2cc(F)c(N3CCN(S(=O)(=O)c4ccc(OC)c(OC)c4)CC3)cc21`, the growth was 100%.

With `C#Cc1ccc(-n2c(/C=C/c3ccc(C(F)(F)F)cc3)nc3ncccc3c2=O)cc1`, the growth is -9.87% (active).

On to `CC[C@]12C=CCN3CC[C@@]4(c5ccc(OC)cc5N(C)[C@H]4[C@@](O)(C(=O)OC)[C@@H]1OC(=O)CCC(=O)N[C@@H](Cc1c[nH]c4ccccc14)C(=O)OC)[C@@H]32`, for which the growth was -20.8% (active).

Take `CN1C(=O)NC(Cc2c[nH]c3c(Cl)cccc23)C1=O` (stereo not given): the growth is 110%.

Turning to `O=C1/C(=C/c2ccccc2)CN(CCC(=O)N2C/C(=C\c3ccccc3)C(=O)/C(=C/c3ccccc3)C2)C/C1=C\c1ccccc1`, the growth is 66.9%.

Regarding `CC(C)(C)C1=CC(=O)C(C(C)(C)C)=CC1=O`, the growth was 96.7%.

Take `CCNCCNc1cc(-c2ccc(Cl)cc2)c(C#N)c2nc3ccccc3n12`: the growth is -45.3% (active).
